The source of these data is PubChem BioAssay (EPA / NIEHS).

Experiment [1] can be described thus: CCTE_Simmons_MITO_basal_resp_rate: CCTE's HepG2 Seahorse XF Respirometric Screening Assay at Basal Respiratory State, Simmons Lab (AID 2284001). Conditions: actives raise or lower the signal. Summed up:
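Basal-phase OCR in HepG2 cells, read at 6-min intervals across a 72-min run, with test compound injected at 125 nM–100 uM final (7 points). Fitted both directions against DMSO; three biological replicates per concentration.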

Experiment [2] in a line: CCTE_Simmons_MITO_max_resp_rate: CCTE's HepG2 Seahorse XF Respirometric Screening Assay at Maximal Respiratory State [uncoupled], Simmons Lab (AID 2284002). As to conditions: actives raise or lower the signal. Summed up:
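Read-out is oxygen consumption rate at maximal respiration, taken after FCCP uncoupling of compound-treated HepG2 cells. Seven final concentrations from 125 nM to 100 uM were tested, each in three biological replicates.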

The nature of experiment [3]: CCTE_Simmons_MITO_inhib_resp_rate: CCTE's HepG2 Seahorse XF Respirometric Screening Assay at Inhibited Respiratory State [full ETC block], Simmons Lab (AID 2284006). As to conditions: actives raise or lower the signal. Put shortly: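 This endpoint is the respiration rate remaining after rotenone/antimycin A block, in HepG2 cells on a Seahorse XF96. Chemicals spanned 125 nM–100 uM final, in three biological replicates. OCR was read every 6 minutes for 72 minutes and compared with DMSO vehicle.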

Experiment [4] can be described thus: CCTE_Simmons_MITO_viability: CellTiter-Glo Viability Assessment for CCTE's HepG2 Seahorse XF Respirometric Screening Assay [post-hoc], Simmons Lab (AID 2284007; active means hit-call score of the fitted dose curve at least 0.9, where 1 is the maximum;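 further: cells exposed to chemical for 90 min before the ATP read; actives lower ATP signal relative to DMSO baseline meaning reduced viability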). Put shortly:
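Luciferase-coupled ATP read-out after the Seahorse run: HepG2 cells treated 90 minutes with test chemical, 7-point series of 125 nM–100 uM final, in triplicate biological runs. Vehicle DMSO; dichlone as positive control over 8 concentrations.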

Experiment [5] can be described thus: CCTE_Harrill_HTTr_Viability_MCF7: CCTE's 6-hour Cell Viability Assessment for the High-Throughput Transcriptomics (HTTr) Platform, in MCF-7 cells cultured in DMEM + 10% fetal bovine serum, Harrill Lab (AID 2284010). Summed up:
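Propidium iodide exclusion, imaged by high-content analysis, gauged viability after a six-hour exposure across eight concentrations. Cells were MCF-7 grown in DMEM with 10% fetal bovine serum; fits run in both directions against DMSO.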

Experiment [6] is described as follows: CCTE_Harrill_HTTr_Apoptosis_MCF7: CCTE's 6-hour Apoptosis Assessment for the High-Throughput Transcriptomics (HTTr) Platform, in MCF-7 cells cultured in DMEM + 10% fetal bovine serum, Harrill Lab (AID 2284011). Summed up:
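MCF-7 (DMEM + 10% FBS), 384-well; 8-pt dilution series, 6 h chemical exposure; caspase-3/7 activation via CellEvent Caspase 3/7 Green, HCI; bidirectional fit vs DMSO.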

A short description of experiment [7]: CCTE_Shafer_MEA_acute_spike_number: CCTE's Neural Acute Assay for Total Number of Spikes, Shafer Lab (AID 2284008). Put shortly: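 Read-out is the total spike count over 40 min, expressed as percent change from each well's own pre-treatment baseline and fitted in the loss direction against DMSO. Rat cortical neurons were exposed at 0.03-40 uM on DIV 13 or 15.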

The nature of experiment [8]: CCTE_Shafer_MEA_acute_firing_rate_mean: CCTE's Neural Acute Assay for Mean Firing Rate, Shafer Lab (AID 2284009).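 Further: analyzed for loss of signal so actives lower firing rate relative to DMSO.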 Put shortly: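 Primary rat cortical neurons on 16-electrode MEA wells were exposed on DIV 13 or 15 to compound (0.03-40 uM). Spike counts per recording time, averaged over electrodes, were compared between 40-min baseline and 40-min post-exposure recordings as percent change.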

Experiment [9] is described as follows: CCTE_Shafer_MEA_acute_per_burst_spike_number_mean: CCTE's Neural Acute Assay for Average Number of Spikes Per Burst, Shafer Lab (AID 2284015).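 Further: hits are decreases in mean spikes per burst versus baseline.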 Put shortly: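 Primary rat cortical neurons on 48-well MEA plates, treated on DIV 13 or 15 at 0.03-40 uM. Spontaneous activity recorded 40 min before and 40 min after compound at 37 C; percent change in mean spikes per single-electrode burst per well, fitted in the loss direction versus DMSO.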

Experiment [10] can be described thus: CCTE_Shafer_MEA_acute_interburst_interval_mean: CCTE's Neural Acute Assay for Mean Interburst Interval, Shafer Lab (AID 2284016).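 Further: percent change of mean interburst interval versus each well's own pre-dose baseline; curves fitted for decrease in interburst interval relative to DMSO.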 Summed up:
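Primary rat cortical neurons on 16-electrode MEA wells were recorded 40 min at baseline on DIV 13 or 15, then 40 min after compound (0.03-40 uM), at 37 C. Value is percent change in mean interburst interval per well, DMSO as negative control.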

Experiment [11] in a line: CCTE_Shafer_MEA_acute_burst_percentage_mean: CCTE's Neural Acute Assay for Percentage of Spikes in a Burst, Shafer Lab (AID 2284017). Put shortly: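 Primary rat cortical neurons on 16-electrode MEA wells; 40 min baseline recorded at DIV 13 or 15, then 40 min after compound (0.03-40 uM) at 37 C. Well-mean fraction of spikes in single-electrode bursts; percent change from baseline, DMSO as negative control.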

Experiment [12] is described as follows: CCTE_Shafer_MEA_acute_burst_percentage_std: CCTE's Neural Acute Assay for Standard Deviation of Burst Percentage, Shafer Lab (AID 2284018).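 Further: fitted in the negative direction so actives lower burst percentage SD.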 Put shortly:
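Value is percent change from baseline in the across-electrode SD of spikes-in-bursts percentage, wells with >/= 10 active electrodes. Acute 40-min exposure to 0.03-40 uM on DIV 13 or 15 rat cortical cultures, recorded at 37 C after 40-min baseline.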

Experiment [13] concerns the target Nucleoli Translocation, AR (gene 367) (UniProt P10275). As to the kind of experiment: UPITT_HCI_U2OS_AR_TIF2_Nucleoli_Antagonist: University of Pittsburgh U2OS Androgen Receptor-Transcriptional Intermediary Factor 2 (AR-TIF2) Antagonism High Content Imaging Assay for Nucleoli Translocation (AID 2283997; active means hit-call score of the fitted dose curve at least 0.9, where 1 is the maximum). Put shortly: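 Antagonism is read as loss of nucleolar AR-RFP signal relative to DHT, imaged in U2OS cells also carrying GFP-TIF2. Compounds screened at 20 uM final, 0.2% DMSO; primary actives retested in triplicate.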

The target is the same in experiment [14]. Kind of experiment: UPITT_HCI_U2OS_AR_TIF2_Nucleoli_Agonist: University of Pittsburgh U2OS Androgen Receptor-Transcriptional Intermediary Factor 2 (AR-TIF2) Agonism High Content Imaging Assay for Nucleoli Translocation (AID 2283998; active means hit-call score of the fitted dose curve at least 0.9, where 1 is the maximum). Put shortly: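 Readout is red (AR-RFP) fluorescence localized to nucleoli, measured by high-content imaging and analysed for increase relative to DMSO. Compound series spanned 0.195 to 50 uM final in 0.5% DMSO.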

The target of experiment [15] is Ratio of Nucleoli Translocation and Cytoplasm, AR (gene 367) (UniProt P10275). As to the kind of experiment: UPITT_HCI_U2OS_AR_TIF2_Nucleoli_Cytoplasm_Ratio_Agonist: University of Pittsburgh U2OS Androgen Receptor-Transcriptional Intermediary Factor 2 (AR-TIF2) Agonism High Content Imaging Assay for Ratio of Nucleoli Translocation and Cytoplasm (AID 2284000; active means hit-call score of the fitted dose curve at least 0.9, where 1 is the maximum;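 further: hits raise the red nucleolar to cytoplasm ratio above vehicle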). Summed up:
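Compounds tested at 20 uM final in primary screen (0.2% DMSO) and 0.195-50 uM final in dose-response (0.5% DMSO). Imaging of human U2OS cells bearing RFP-AR and GFP-TIF2; endpoint is nucleoli/cytoplasm red signal ratio, positive direction relative to DMSO.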

Experiment [16] in a line: CCTE_Harrill_HTTr_CellCount_MCF7: CCTE's Cell Proliferation Assessment for the High-Throughput Transcriptomics (HTTr) Platform, Harrill Lab (AID 2284012; active means hit-call score of the fitted dose curve at least 0.9, where 1 is the maximum;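 further: cells exposed to compound for six hours; intended direction is loss of nuclei count meaning fewer cells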). Summed up:
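Cell count from high-content imaging of Hoechst-labeled nuclei serves as viability/growth readout. Chemicals were applied to MCF-7 cells in eight concentrations for six hours, with fitting in both directions relative to DMSO.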

Experiment [17] in a line: TOX21_TR_RXR_BLA_Agonist_Followup_viability: Viability Assessment in the Tox21 Thyroid Hormone Receptor beta Retinoid X Receptor alpha (RXRa) Agonism Beta-lactamase (BLA) Follow-Up Assay (AID 2283970; active means hit-call score of the fitted dose curve at least 0.9, where 1 is the maximum). Summed up:
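CellTiter-Glo ATP luciferase read-out of cell viability, multiplexed with the beta-lactamase reporter run. RXRa-bla HEK293T cells in charcoal-stripped serum medium were exposed 16 h at 37C; data fitted both directions relative to DMSO.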

Results filed as inconclusive are left out. The source made the active and inactive calls. How the source made its calls, unless noted: active means hit-call score of the fitted dose curve at least 0.9, where 1 is the maximum; inactive means score below 0.9.

Sequence of Nucleoli Translocation, AR (gene 367) (P10275 whole entry, looked up): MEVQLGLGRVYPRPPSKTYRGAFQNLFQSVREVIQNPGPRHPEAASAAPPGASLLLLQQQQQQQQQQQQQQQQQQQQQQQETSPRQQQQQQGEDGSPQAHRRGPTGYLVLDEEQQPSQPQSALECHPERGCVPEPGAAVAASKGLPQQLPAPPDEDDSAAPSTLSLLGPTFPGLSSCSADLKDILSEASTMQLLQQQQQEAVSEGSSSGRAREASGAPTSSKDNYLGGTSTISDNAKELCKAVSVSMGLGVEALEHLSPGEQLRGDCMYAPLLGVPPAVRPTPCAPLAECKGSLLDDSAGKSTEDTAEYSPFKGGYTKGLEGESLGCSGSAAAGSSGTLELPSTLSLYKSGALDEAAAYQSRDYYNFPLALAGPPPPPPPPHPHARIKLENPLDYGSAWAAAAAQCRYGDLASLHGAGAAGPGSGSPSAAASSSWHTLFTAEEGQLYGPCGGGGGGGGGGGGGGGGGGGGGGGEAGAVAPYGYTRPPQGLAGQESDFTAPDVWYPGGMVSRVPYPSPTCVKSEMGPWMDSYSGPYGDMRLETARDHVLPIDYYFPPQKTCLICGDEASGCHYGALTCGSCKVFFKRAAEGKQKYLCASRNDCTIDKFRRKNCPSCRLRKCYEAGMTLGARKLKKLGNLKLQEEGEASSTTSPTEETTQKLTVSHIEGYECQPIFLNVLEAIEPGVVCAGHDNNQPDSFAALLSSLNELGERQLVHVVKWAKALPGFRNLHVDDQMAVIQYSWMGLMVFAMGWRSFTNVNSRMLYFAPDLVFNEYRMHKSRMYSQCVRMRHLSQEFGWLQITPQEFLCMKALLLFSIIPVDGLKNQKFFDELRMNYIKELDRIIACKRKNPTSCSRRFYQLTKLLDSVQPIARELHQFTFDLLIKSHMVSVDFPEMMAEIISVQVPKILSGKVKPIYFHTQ
Sequence of Ratio of Nucleoli Translocation and Cytoplasm, AR (gene 367) (P10275 whole entry, looked up): as above

With `C[C@]12CC[C@@H]3c4ccc(O)cc4CC[C@H]3[C@@H]1CC[C@@H]2O`, the AC50 in experiment [1] is 27.1 µM (active); in experiment [4], 27 µM (active). Further, the molecule was classed as inactive in [2], in experiment [3], in [5] and in experiment [6].
As to `CCCO[Si](OCCC)(OCCC)OCCC`, the outcome in experiment [7], in experiment [8], in [9], in experiment [11] and in experiment [12] was inactive. The AC50 in experiment [10] was 15 µM (active).
Regarding `c1ccc2c(c1)-c1ccc3ccc4cccc5cc-2c1c3c45`, the AC50 in [13] was 15.4 µM (active). The outcome in [14], in [15], in experiment [5] and in experiment [6] was inactive.
Regarding `c1ccc(OCCOc2ccccc2)cc1`, the outcome in experiment [7], in [8], in [5], in experiment [6], in experiment [16] and in experiment [9] was inactive. For the same molecule, the molecule was classed as inactive in [10], in experiment [11] and in experiment [12].
As for `CCCCN(CCO)CCO`, the result in [7], in [8], in [9], in [11] and in experiment [12] was inactive. For the same molecule, the concentration at half-maximal activity (AC50) in [10] was 24.1 µM (active).
For `CCCCCCC(C)O` (configuration not stated), the outcome in [17] was inactive.
`CC(C)(O)CCc1ccccc1`: the result in experiment [5], in experiment [6] and in [16] was inactive.
`COc1ccccc1O`: the outcome in experiment [5], in [6] and in experiment [16] was inactive.
Consider `CN(C)C`, for which the outcome in experiment [5], in experiment [6] and in experiment [16] was inactive.
`CC(=O)CC(=O)N(C)C`: the result in [5], in experiment [6] and in experiment [16] was inactive.
For `CC(=O)OC/C=C(C)/C=C/C=C(C)/C=C/C1=C(C)CCCC1(C)C`, the outcome in experiment [5], in experiment [6] and in experiment [16] was inactive.
As to `O=C(O)c1cc2ccccc2cc1O`, the result in experiment [5], in experiment [6] and in experiment [16] was inactive.
As for `COc1ccc2[nH]cc(CCNC(C)=O)c2c1`, the result in experiment [5], in experiment [6] and in [16] was inactive.
In the case of `Cc1ccc(C(C)(C)O)cc1`, the outcome in [5], in experiment [6] and in experiment [16] was inactive.
As to `NC(=O)c1c(Cl)cccc1Cl`, the result in experiment [5], in [6] and in [16] was inactive.
On to `CCCc1ccc(O)cc1`, for which the outcome in experiment [5], in experiment [6] and in [16] was inactive.
As for `O=c1cc(-c2ccc(O)cc2)oc2cc(O)cc(O)c12`, the outcome in experiment [5], in experiment [6] and in [16] was inactive.
Turning to `NC(N)=S`, the outcome in experiment [5], in [6] and in experiment [16] was inactive.
For the molecule `c1ccc2scnc2c1`, the outcome in experiment [5], in experiment [6] and in [16] was inactive.
As to `CC(=O)C1=C(C)[C@@H]2C[C@@]3(C1)[C@H](C)CC[C@H]3C2(C)C`, the outcome in experiment [5], in experiment [6] and in [16] was inactive.
Turning to `CC12CCC(C1)C(C)(C)C2O` (configuration not stated), the outcome in experiment [5], in [6] and in experiment [16] was inactive.
Consider `Cc1cccc(O)c1`, for which the outcome in experiment [5], in experiment [6] and in [16] was inactive.
As to `COc1ccc(C(C)=O)cc1`, the result in experiment [5], in experiment [6] and in experiment [16] was inactive.
Take `C[C@H](CCC(=O)O)[C@H]1CC[C@H]2[C@@H]3CC[C@@H]4C[C@H](O)CC[C@]4(C)[C@H]3CC[C@]12C`: the result in [5], in [6] and in experiment [16] was inactive.
With `CN(C)CCCNCCCN(C)C`, the outcome in experiment [5], in experiment [6] and in [16] was inactive.
`[O-]/[N+](=N\O)c1ccccc1`: the result in [5], in [6] and in experiment [16] was inactive.
`NC(N)=NC(N)=NCCc1ccccc1`: the result in experiment [5], in [6] and in [16] was inactive.
In the case of `CC(O)COCC(C)O` (configuration not stated), the result in experiment [5], in experiment [6] and in experiment [16] was inactive.
With `CN(C)C(=O)Nc1ccccc1`, the result in experiment [5], in experiment [6] and in experiment [16] was inactive.
Consider `NC(=O)c1cccnc1`, for which the outcome in experiment [5], in experiment [6] and in experiment [16] was inactive.
Regarding `O=C1OC2(c3ccc(O)cc3Oc3cc(O)ccc32)c2ccccc21`, the result in experiment [5] and in experiment [16] was inactive. Further, the AC50 in [6] is 0.171 µM (active).
As to `c1ccc(Cc2ccccc2)cc1`, the outcome in [5], in experiment [6] and in experiment [16] was inactive.
Regarding `CCCCCCCCCC(=O)OCC`, the outcome in experiment [5], in experiment [6] and in experiment [16] was inactive.
In the case of `O=C(O)c1ccccc1O`, the outcome in experiment [5], in [6] and in experiment [16] was inactive.
In the case of `CC(C)Cc1ccccc1`, the result in [5], in experiment [6] and in experiment [16] was inactive.
As to `O=C(O)c1cc(C(=O)O)c(C(=O)O)cc1C(=O)O`, the result in [5], in experiment [6] and in experiment [16] was inactive.
Regarding `Brc1cc(Br)cc(Br)c1`, the result in experiment [5], in experiment [6] and in [16] was inactive.
As to `CC(=O)C1C(=O)C=C(C)OC1=O` (configuration not stated), the result in experiment [5], in experiment [6] and in experiment [16] was inactive.
Turning to `CN1CCc2cccc3c2[C@H]1Cc1ccc(O)c(O)c1-3`, the outcome in experiment [5], in experiment [6] and in experiment [16] was inactive.
